Screens as filed in PubChem.
Rows were chosen to be rich in hits. Some 4.6% of all compounds tested hit in one or more screens of this group.
TRb-SRC2 inh: inhibitors of human thyroid hormone receptor beta-SRC2 interaction | Potency, µM (titrated, usually from 106 µM), for inactives: at the top dose activity change, negative = inhibition, usual class: inhibitors | 280,000 tested, 0.065% active | TRbeta-SRC2 peptide binding, fluorescence polarization; receptor liganded with 1 µM T3;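 note: potency is the fitted concentration of half-maximal effect; plate controls were bound peptide for no effect and peptide without receptor for full effect; nearly all actives have a fitted effect of over 50% in size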
Target sequence (P10828 whole entry, looked up): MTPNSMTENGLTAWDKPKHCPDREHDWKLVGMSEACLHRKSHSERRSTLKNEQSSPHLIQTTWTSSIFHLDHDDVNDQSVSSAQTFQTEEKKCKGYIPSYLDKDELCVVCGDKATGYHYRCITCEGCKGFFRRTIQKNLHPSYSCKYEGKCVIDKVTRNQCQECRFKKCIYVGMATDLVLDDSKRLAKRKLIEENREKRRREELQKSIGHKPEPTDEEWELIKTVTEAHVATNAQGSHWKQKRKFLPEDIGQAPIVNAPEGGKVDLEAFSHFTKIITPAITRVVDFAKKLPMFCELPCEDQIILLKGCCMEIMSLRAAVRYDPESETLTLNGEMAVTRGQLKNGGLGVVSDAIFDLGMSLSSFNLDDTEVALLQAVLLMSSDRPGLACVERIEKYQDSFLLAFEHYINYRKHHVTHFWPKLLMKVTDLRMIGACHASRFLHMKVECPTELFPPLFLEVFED
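Compounds were added to 0.6 uM TRb ligand-binding domain and 20 nM Texas Red-labeled SRC2 peptide in Tris buffer containing 1 uM T3, incubated 5 hr at ambient temperature, then read by fluorescence polarization.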
TR SRC2 fluor cs: Texas Red fluorescence interference in TRb-SRC2 counter-screen; TRb/SRC2 Texas Red total fluorescence interference; Potency, µM (doses to about 106 µM), without a hit: at the highest dose fluorescence change, negative = quenching; 280,000 tested, 0.29% active; active = well fitted curve in either direction with a large enough effect; inconclusive = small, poorly fitted or top-dose-only effect; note: potency is the fitted concentration of half-maximal effect
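Flags fluorescent or light-absorbing compounds by total fluorescence, S + 2P, at 555 nm excitation and 632 nm emission. Mixture: 20 nM Texas Red SRC2 peptide, 0.6 uM human TRb LBD, 1 uM T3, 5% DMSO; compound exposure 5 h at ambient temperature.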
Tau fluor cs: counter-screen for tau fibril formation inhibitors | Potency, µM (titrated, usually from 57.7 µM), inactives show at the highest dose activity change, negative = decrease | 280,000 tested, 0.93% active | tau K18 P301L Alexa594 fluorescence, heparin fibrillization; note: potency is the fitted concentration of half-maximal effect; nearly all actives have a fitted effect of over 55% in size
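Human tau K18 P301L (15 uM unlabeled, 0.24 uM Alexa 594-labeled) in 100 mM sodium acetate pH 7 with 20 uM heparin, 6 hr at 37 C. ThT 30 uM added, 1 hr ambient; Alexa 594 FP and total fluorescence read at 555/632 nm.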
Tau FP inhib: blocks human tau fibril formation measured by polarization; Potency, µM (series often up to 57.7 µM), without a hit: at the top dose activity, negative = inhibition, most hits filed as inhibitors; AID 1468; K18 P301L tau heparin fibrillization, Alexa594 FP, 6 h; 280,000 tested, 0.39% active; note: potency is the fitted concentration of half-maximal effect; nearly all actives have a fitted effect of over 55% in size
Target sequence (P10636 561-689 P618L limits assumed): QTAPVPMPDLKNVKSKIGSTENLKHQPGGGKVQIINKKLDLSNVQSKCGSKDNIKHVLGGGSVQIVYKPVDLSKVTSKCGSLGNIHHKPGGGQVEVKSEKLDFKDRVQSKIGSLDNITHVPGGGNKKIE
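FP of Alexa 594-tau after heparin (20 uM) induction. Substrate: human K18 P301L, 15 uM unlabeled, 0.24 uM labeled. Buffer 100 mM sodium acetate pH 7. 6 hr, 37 C.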
PNC inhibitor: blocks assembly of the perinucleolar compartment; PC3M PTB-GFP, PNC prevalence imaging, 16 h; stronger effect = lower value; activity change (PNC), negative = inhibition, % at 10 µM; 140,000 tested, 3.1% active; AID 2417;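 active = readout at or below -70, meaning at least 70% loss of cells showing the perinucleolar compartment, a nuclear body marking cancer cells; inconclusive = readout between -30 and a set limit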;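 note: plate controls were DMSO wells for no effect and camptothecin positive control wells for full effect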
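Compounds are pinned in duplicate onto adhered PC3M cells stably expressing GFP-tagged PTB and incubated 16 h at 37 C. Cells are then fixed, nuclei stained with Hoechst, and PNC-positive cells counted.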
Tau fibril ThT: inhibitors of human tau fibril formation, thioflavin T binding; Potency, µM (highest dose often 57.4 µM), without a hit: top-dose activity, negative = inhibition, usual class: inhibitors; 270,000 tested, 2.1% active; P10636; recombinant tau K18 P301L, heparin-induced fibrillization, ThT fluorescence; note: potency is the fitted concentration of half-maximal effect; nearly all actives have a fitted effect of over 55% in size
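Fibril formation assay: tau K18 P301L at 15 uM with trace Alexa 594 label, heparin inducer 20 uM, pH 7 sodium acetate buffer, 37 C for 6 hr; endpoint ThT signal.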
* hit, by the source's call; [ ] = dose if it differs, or a comment. Unless noted, calls come from the whole dose curve; as a rule, active = well fitted curve in the direction sought with a large enough effect; inconclusive = small, poorly fitted or top-dose-only effect, or another doubt; inactive = no such curve, though single readings can be large; an effect the other way counts as inactive or inconclusive. Unless noted, % is set by controls: 0 for no effect and ±100 for the full control effect.

Cc1ccc(/C=C/C(=O)c2ccc(O)cc2)cc1 was read as TRb-SRC2 inh 1.7%, TR SRC2 fluor cs -2.9%, Tau fluor cs -21.5%, Tau FP inhib -2.2% and Tau fibril ThT inconclusive.
Screening COC(=O)c1c(NC(=O)C(Cl)Cl)sc2c1C(C(=O)OC)CC2 (stereo not given) returned TRb-SRC2 inh 4.0%, TR SRC2 fluor cs 0.3%, Tau fluor cs -26.3%, Tau FP inhib 2.6% and Tau fibril ThT inconclusive.
For COc1ccc2nc(N3C(=O)CC(Cc4ccc(Cl)cc4)C3=O)sc2c1 (stereo not given) the results were TRb-SRC2 inh -3.1%, TR SRC2 fluor cs 1.9%, Tau fluor cs -4.6%, Tau FP inhib -0.6%, PNC inhibitor inconclusive and Tau fibril ThT -5.1%.
Cc1cc2c(c(=O)o1)C1(C(=O)N(C)c3ccccc31)C(C#N)=C(N)O2 (stereo not given) was read as TRb-SRC2 inh -19.3%, TR SRC2 fluor cs 2.3%, Tau fluor cs 2.2%, Tau FP inhib 3.9%, PNC inhibitor 30.0 and Tau fibril ThT 3.2%.
For Cc1ccc(CNC(=O)CSc2n[nH]c(N)n2)cc1 the results were TRb-SRC2 inh -0.8%, TR SRC2 fluor cs 0.0%, Tau fluor cs 3.2%, Tau FP inhib -0.1%, PNC inhibitor -92.8* and Tau fibril ThT 3.5%.
`CCOc1ccc(C2NC(=O)C(C#N)=C(S)N2c2ccc(C)cc2)cc1OC` (stereo not given) gave TRb-SRC2 inh 3.1%, TR SRC2 fluor cs -3.6%, Tau fluor cs -23.8%, Tau FP inhib inconclusive, PNC inhibitor -13.0 and Tau fibril ThT 31.6µM*.
Screening CN(C)CCOc1ncnc2c1oc1ccccc12 returned TRb-SRC2 inh -9.7%, TR SRC2 fluor cs -2.1%, Tau fluor cs -3.1%, Tau FP inhib 1.4%, PNC inhibitor -111.7* and Tau fibril ThT -1.1%.
Screening CCOc1ccc(S(=O)(=O)NNC(=O)c2cc3ccccc3o2)cc1 returned TRb-SRC2 inh -4.0%, TR SRC2 fluor cs 0.1%, Tau fluor cs -2.3%, Tau FP inhib 7.0%, PNC inhibitor -5.5 and Tau fibril ThT -1.1%.
`CCOc1ccc(C(CC(=O)O)NC(=O)c2cccs2)cc1` (stereo not given) gave TRb-SRC2 inh -3.8%, TR SRC2 fluor cs -6.8%, Tau fluor cs -18.9%, Tau FP inhib -6.7%, PNC inhibitor 8.4 and Tau fibril ThT -13.6%.
Screening COc1ccc2c(c1)-c1c(ssc1=S)C(C)(C)N2 returned TRb-SRC2 inh 3.6%, TR SRC2 fluor cs -4.5%, Tau fluor cs 15.8µM*[quencher], Tau FP inhib -9.9%, PNC inhibitor -6.6 and Tau fibril ThT 14.1µM*.
For O=C(NCC(c1cccnc1)N1CCc2ccccc2C1)C(=O)Nc1ccccc1 (stereo not given) the results were TRb-SRC2 inh -2.1%, TR SRC2 fluor cs -21.7%, Tau fluor cs -25.6%, Tau FP inhib 9.6% and Tau fibril ThT 1.58µM*.
Screening Fc1ccc(Nc2nc(-c3ccncc3)cs2)cc1 returned TRb-SRC2 inh 6.8%, TR SRC2 fluor cs -5.4%, Tau fluor cs -19.0%, Tau FP inhib 6.2% and Tau fibril ThT inconclusive.
CCC(C)NC(=O)C1c2cc(OC)c(OC)cc2C(=O)N(C)C1c1cccs1 (stereo not given) was read as TRb-SRC2 inh 1.3%, TR SRC2 fluor cs -3.1%, Tau fluor cs 2.1%, Tau FP inhib 1.7%, PNC inhibitor 9.9 and Tau fibril ThT 1.6%.
Screening CCc1ccc2[nH]c(=O)c(C(c3nnnn3CC3CCCO3)N3CCCc4ccccc43)cc2c1 (stereo not given) returned TRb-SRC2 inh 5.6%, TR SRC2 fluor cs -2.8%, Tau fluor cs -26.7%, Tau FP inhib inconclusive, PNC inhibitor inconclusive and Tau fibril ThT 11.2µM*.
For COc1ccc(C2C(C(=O)N3CCN(C)CC3)c3cc(OC)c(OC)cc3C(=O)N2C)cc1 (stereo not given) the results were TRb-SRC2 inh 1.5%, TR SRC2 fluor cs -1.2%, Tau fluor cs -7.5%, Tau FP inhib 7.6% and Tau fibril ThT -7.5%.
For CCOC(=O)Cc1csc(NC(=O)NC2(C(F)(F)F)Oc3ccc(Cl)cc3O2)n1 (stereo not given) the results were TRb-SRC2 inh 4.0%, TR SRC2 fluor cs -0.8%, Tau fluor cs -10.1%, Tau FP inhib -4.8%, PNC inhibitor inconclusive and Tau fibril ThT -15.8%.
For CCC(C)(C)C1CCC(=NNc2nc3ccccc3[nH]2)CC1 (stereo not given) the results were TRb-SRC2 inh 8.0%, TR SRC2 fluor cs -0.5%, Tau fluor cs inconclusive, Tau FP inhib inconclusive, PNC inhibitor -11.8 and Tau fibril ThT 15.8µM*.
COc1ccc(NC(=S)Nc2ccc(OCc3ccccc3)cc2)c(OC)c1 was read as TRb-SRC2 inh -14.6%, TR SRC2 fluor cs 2.2%, Tau fluor cs 14.1µM*[quencher], Tau FP inhib inconclusive, PNC inhibitor 27.8 and Tau fibril ThT inconclusive.
For CCOC(=O)c1cc(-c2ccc(Cl)cc2)nc2c1c(C)nn2CCC#N the results were TRb-SRC2 inh -3.9%, TR SRC2 fluor cs 0.4%, Tau fluor cs -20.3%, Tau FP inhib 0.2%, PNC inhibitor -2.9 and Tau fibril ThT -19.0%.
For COc1ccc(NC(=S)NC(NC(=O)CCl)C(Cl)(Cl)Cl)c([N+](=O)[O-])c1 (stereo not given) the results were TRb-SRC2 inh -5.3%, TR SRC2 fluor cs -4.2%, Tau fluor cs inconclusive, Tau FP inhib -11.0% and Tau fibril ThT 15.8µM*.
COCCCNCC(=O)Nc1ccc(OC(F)(F)F)cc1 was read as TRb-SRC2 inh -4.2%, TR SRC2 fluor cs 1.4%, Tau fluor cs -0.5%, Tau FP inhib -1.1%, PNC inhibitor 17.7 and Tau fibril ThT -2.3%.
Screening Cc1cc(C)nc(N/N=C/c2ccccc2OCc2ccc(Br)cc2)n1 returned TRb-SRC2 inh 2.2%, TR SRC2 fluor cs -0.5%, Tau fluor cs 16.3%, Tau FP inhib 12.5%, PNC inhibitor -19.3 and Tau fibril ThT -2.7%.
For c1ccc(Cn2ncc3c2ncn2c(-c4ccncc4)nnc32)cc1 the results were TRb-SRC2 inh -16.7%, TR SRC2 fluor cs 0.3%, Tau fluor cs 3.5%, Tau FP inhib -12.9%, PNC inhibitor 1.3 and Tau fibril ThT 15.0%.
For CCOc1ccc(NC(=O)CSC2=Nc3ccccc3C3=NC(CCC(=O)NCc4cccs4)C(=O)N23)cc1 (stereo not given) the results were TRb-SRC2 inh 9.4%, TR SRC2 fluor cs 3.7%, Tau fluor cs -12.9%, Tau FP inhib 14.6% and Tau fibril ThT -11.3%.
For Cc1c(C#N)c(O)n(CCO)c(=O)c1N=Nc1ccccc1 the results were TRb-SRC2 inh -3.3%, TR SRC2 fluor cs -2.6%, Tau fluor cs -6.6%, Tau FP inhib -3.1% and Tau fibril ThT 12.6µM*.
